These results are taken from ChEMBL document CHEMBL5308504, “Tm Shift (DSF) assay results for EUbOPEN Chemogenomics Library” (2023).

For orientation: ΔTm means the change in melting temperature against a reference sample.

Holding throughout (settings): Compound concentration 20.0 uM, Protein concentration 2.0 uM, Result type QC Liability
In assay [1] the target is Tyrosine-protein kinase ABL1 (Homo sapiens) (UniProt P00519).
The target in assay [2] is Cyclin-dependent kinase 2 (Homo sapiens) (UniProt P24941).
For assay [3], the target named is Casein kinase I isoform delta (Homo sapiens) (UniProt P48730).
Sequence of Casein kinase I isoform delta (Homo sapiens) (P48730 whole entry, looked up, canonical isoform): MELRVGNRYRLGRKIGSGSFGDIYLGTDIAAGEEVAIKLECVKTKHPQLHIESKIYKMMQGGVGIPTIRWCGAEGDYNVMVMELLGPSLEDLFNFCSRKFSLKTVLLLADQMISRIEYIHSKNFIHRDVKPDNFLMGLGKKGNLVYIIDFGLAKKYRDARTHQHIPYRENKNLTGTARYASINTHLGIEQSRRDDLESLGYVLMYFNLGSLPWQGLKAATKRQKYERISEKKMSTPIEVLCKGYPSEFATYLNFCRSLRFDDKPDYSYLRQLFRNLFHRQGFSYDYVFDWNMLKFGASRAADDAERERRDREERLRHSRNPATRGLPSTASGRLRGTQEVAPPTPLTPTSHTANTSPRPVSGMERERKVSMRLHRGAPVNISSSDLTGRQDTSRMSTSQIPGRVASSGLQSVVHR
For assay [4], the target named is Glycogen synthase kinase-3 beta (Homo sapiens) (UniProt P49841).
Sequence of Glycogen synthase kinase-3 beta (Homo sapiens) (P49841 whole entry, looked up): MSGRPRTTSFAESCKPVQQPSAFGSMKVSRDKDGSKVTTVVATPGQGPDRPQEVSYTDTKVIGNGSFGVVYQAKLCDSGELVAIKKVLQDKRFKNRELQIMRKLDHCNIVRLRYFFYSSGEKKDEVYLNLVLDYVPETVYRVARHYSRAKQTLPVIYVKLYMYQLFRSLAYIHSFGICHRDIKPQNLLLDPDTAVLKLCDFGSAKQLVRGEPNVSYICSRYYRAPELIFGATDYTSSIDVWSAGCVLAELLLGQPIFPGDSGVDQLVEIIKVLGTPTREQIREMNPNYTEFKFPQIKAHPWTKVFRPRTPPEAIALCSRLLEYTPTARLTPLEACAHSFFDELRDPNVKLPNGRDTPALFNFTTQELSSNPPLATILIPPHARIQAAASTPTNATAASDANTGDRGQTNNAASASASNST
Assay [5] deals with Mitogen-activated protein kinase 1 (Homo sapiens) (UniProt P28482).
Sequence of Mitogen-activated protein kinase 1 (Homo sapiens) (P28482 whole entry): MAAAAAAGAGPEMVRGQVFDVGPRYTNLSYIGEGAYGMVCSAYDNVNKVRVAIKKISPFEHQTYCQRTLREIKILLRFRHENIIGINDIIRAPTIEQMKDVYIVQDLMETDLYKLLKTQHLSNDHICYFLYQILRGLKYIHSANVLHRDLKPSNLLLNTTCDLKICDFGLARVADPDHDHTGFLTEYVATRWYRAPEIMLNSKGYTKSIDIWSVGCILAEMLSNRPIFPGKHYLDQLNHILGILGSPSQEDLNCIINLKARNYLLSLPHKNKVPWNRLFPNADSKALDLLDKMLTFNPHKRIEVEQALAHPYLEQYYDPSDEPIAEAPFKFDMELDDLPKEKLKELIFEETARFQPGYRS
Assay [6] addresses T1, Aurora kinase A (Homo sapiens) (UniProt O14965).
T1 sequence (whole entry): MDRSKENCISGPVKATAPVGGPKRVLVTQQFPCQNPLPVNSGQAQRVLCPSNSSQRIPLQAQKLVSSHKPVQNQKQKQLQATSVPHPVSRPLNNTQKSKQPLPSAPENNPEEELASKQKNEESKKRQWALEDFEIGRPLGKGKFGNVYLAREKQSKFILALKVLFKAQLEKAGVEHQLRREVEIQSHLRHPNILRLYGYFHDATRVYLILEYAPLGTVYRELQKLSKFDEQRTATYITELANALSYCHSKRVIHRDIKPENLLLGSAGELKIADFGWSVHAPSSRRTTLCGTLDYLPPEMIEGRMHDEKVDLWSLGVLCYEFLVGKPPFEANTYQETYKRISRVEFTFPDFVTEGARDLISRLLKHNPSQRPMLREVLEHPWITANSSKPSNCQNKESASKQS

“And” between values parts separate entries of the source, which are not always exact repeats. Identical values can stand only once.

Sequence of Tyrosine-protein kinase ABL1 (Homo sapiens) (P00519 whole entry): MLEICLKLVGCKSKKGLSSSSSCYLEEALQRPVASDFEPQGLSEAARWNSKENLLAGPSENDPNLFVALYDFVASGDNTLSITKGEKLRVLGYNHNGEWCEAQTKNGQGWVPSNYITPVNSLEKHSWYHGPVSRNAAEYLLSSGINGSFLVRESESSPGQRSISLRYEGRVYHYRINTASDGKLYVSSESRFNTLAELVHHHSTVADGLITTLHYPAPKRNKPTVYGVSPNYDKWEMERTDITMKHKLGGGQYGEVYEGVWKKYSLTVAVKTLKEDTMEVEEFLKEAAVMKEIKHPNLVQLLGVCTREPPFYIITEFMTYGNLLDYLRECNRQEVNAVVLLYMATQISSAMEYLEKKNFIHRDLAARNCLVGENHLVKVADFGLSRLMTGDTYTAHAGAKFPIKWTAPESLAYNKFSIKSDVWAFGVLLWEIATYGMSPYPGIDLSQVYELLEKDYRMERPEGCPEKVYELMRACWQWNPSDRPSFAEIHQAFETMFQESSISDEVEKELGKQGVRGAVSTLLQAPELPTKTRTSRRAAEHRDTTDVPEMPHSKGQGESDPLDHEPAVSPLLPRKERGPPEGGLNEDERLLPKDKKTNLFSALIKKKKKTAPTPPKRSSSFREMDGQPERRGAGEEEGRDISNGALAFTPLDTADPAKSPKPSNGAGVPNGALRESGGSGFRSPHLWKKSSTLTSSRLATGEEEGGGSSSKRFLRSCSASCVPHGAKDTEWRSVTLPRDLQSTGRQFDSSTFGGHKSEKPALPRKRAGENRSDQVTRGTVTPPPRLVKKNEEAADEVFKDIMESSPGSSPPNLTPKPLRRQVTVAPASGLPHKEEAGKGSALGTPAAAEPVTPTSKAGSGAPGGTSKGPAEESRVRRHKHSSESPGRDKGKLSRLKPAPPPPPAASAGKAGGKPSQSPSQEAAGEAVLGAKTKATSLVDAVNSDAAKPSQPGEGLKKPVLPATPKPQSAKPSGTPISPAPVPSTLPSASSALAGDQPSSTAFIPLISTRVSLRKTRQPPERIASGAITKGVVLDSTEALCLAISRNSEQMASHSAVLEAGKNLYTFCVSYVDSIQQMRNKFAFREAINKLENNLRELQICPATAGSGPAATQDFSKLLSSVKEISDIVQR

Take `O=c1cc(C2CCNCC2)n2nc3cccc(Cl)c3c2[nH]1`: the ΔTm in assay [1] is 0.46 °C; in assay [2], -0.11 °C; in assay [3], 0.7 °C; in assay [4], 0.46 °C; in assay [5], 0 °C; in assay [6], -0.12 °C.
Consider `CCCCC[C@H](O)/C=C/[C@H]1[C@H](O)CC(=O)[C@@H]1CCCCCCC(=O)O`, for which the ΔTm was 0.19 °C in assay [1]; 0.43 °C in assay [2]; 0.1 °C in assay [3]; -0.48 °C in assay [4]; 0.29 °C in assay [5]; -0.09 °C in assay [6].
On to `Oc1c(-c2cccnc2)cnn1-c1ccccn1`, for which the ΔTm in assay [1] was -0.25 °C; in assay [2], 0.31 °C; in assay [3], 0.78 °C; in assay [4], -0.42 °C; in assay [5] it was 0.36 °C; in assay [6], -0.05 °C.
As to `CC(C=CC1=C(C)CCCC1(C)C)=CC=CC(C)=CC(=O)O`, the ΔTm was 0.39 °C in assay [1]; 0.25 °C in assay [2]; 0.93 °C in assay [3]; -0.56 °C in assay [4]; 0.1 °C in assay [5]; -3.01 °C in assay [6].
Consider `CCN1CCN(Cc2ccc(Nc3ncc(F)c(-c4cc(F)c5nc(C)n(C(C)C)c5c4)n3)nc2)CC1`, for which the ΔTm in assay [1] amounted to 3.44 °C; in assay [3] it was 4.97 °C; in assay [4] it was 11.1 °C; in assay [5] it was 1.41 °C; in assay [6], 3.81 °C.
As to `CNC(=O)c1c[nH]c2ccc(Nc3nccc(-c4ccccn4)n3)cc12`, the ΔTm in assay [1] amounted to 2 °C; in assay [2], 1.28 °C; in assay [3] it was 0.6 °C; in assay [4], 2.67 °C; in assay [5] it was 0.16 °C; in assay [6] it was 1.47 °C.
`NS(=O)(=O)c1ccc(Nc2nc(OCC3CCCCC3)c3nc[nH]c3n2)cc1`: the ΔTm in assay [1] was found to be 5.71 °C; in assay [3], 0.51 °C; in assay [4], 5.83 °C; in assay [5] it was 2.65 °C; in assay [6], 7.68 °C.
In the case of `CN(C)CCCNc1ccnc(Nc2cccc(Cl)c2)n1`, the ΔTm was 2.74 °C in assay [1]; 2.3 °C in assay [2]; 0.78 °C in assay [3]; 6.75 °C in assay [4]; 0.51 °C in assay [5]; 2.26 °C in assay [6].
On to `COc1ccccc1[C@@H]1CNCCC12CCN(C(=O)[C@](OC)(c1ccccc1)C(F)(F)F)CC2`, for which the shift in melting temperature (ΔTm) in assay [1] was 0.26 °C; in assay [2], 0.48 °C; in assay [3], 0.35 °C; in assay [4], -1.18 °C; in assay [5], -0.22 °C; in assay [6] it was -0.11 °C.
Turning to `COc1cc2ncnc(Nc3cccc(O)c3)c2cc1OC`, the ΔTm came out at 8.2 °C in assay [1]; 2.54 °C in assay [3]; 3.7 °C in assay [4]; 0.61 °C in assay [5]; 2.79 °C in assay [6].
As for `CCc1cnn2c(NCc3ccc[n+]([O-])c3)cc(N3CCCCC3CCO)nc12` (centres undefined), the ΔTm is 0.22 °C in assay [1]; 1.31 °C in assay [3]; 7.6 °C in assay [4]; 1.41 °C in assay [5]; -0.54 °C in assay [6].
In the case of `O=C1Nc2nc(-c3c(O)cccc3OCC3CC3)cc([C@@H]3CCCNC3)c2CO1`, the ΔTm was 0.61 °C in assay [1]; 2.37 °C in assay [2]; 2.04 °C in assay [3]; 1.54 °C in assay [4]; 1.1 °C in assay [5]; -0.03 °C in assay [6].
Take `CCn1c(-c2nonc2N)nc2ccccc21`: the ΔTm in assay [1] came to 0.33 °C; in assay [2] it was 0.64 °C; in assay [3], 0.5 °C; in assay [4] it was 4.22 °C; in assay [5], 0.41 °C; in assay [6] it was 1.84 °C.
In the case of `Cc1n[nH]c2ncc(C(=O)N3CCC[C@H]3c3ccc(Cl)cc3)cc12`, the ΔTm in assay [1] was determined as 0.42 °C; in assay [2], 0.82 °C; in assay [3], 0.12 °C; in assay [4], 7.82 °C; in assay [5] it was 0.69 °C; in assay [6], 0.03 °C.
Regarding `CN[C@@H](C)C(=O)N[C@H](C(=O)N1CCC[C@H]1C(=O)N[C@@H]1CCCc2ccccc21)C1CCCCC1`, the ΔTm in assay [1] was 0.2 °C; in assay [2], 0.07 °C; in assay [3] it was 1.13 °C; in assay [4], -0.99 °C; in assay [5] it was 0.48 °C; in assay [6], -0.97 °C.
Turning to `O=C(NC1CCNCC1)c1n[nH]cc1NC(=O)c1c(Cl)cccc1Cl`, the ΔTm in assay [1] was 0.36 °C; in assay [3], 0.04 °C; in assay [4] it was 11.4 °C; in assay [5] it was -0.04 °C; in assay [6], -1.05 °C.
On to `CC[C@@H]1C(=O)N(C)c2cnc(Nc3ccc(C(=O)NC4CCN(C)CC4)cc3OC)nc2N1C1CCCC1`, for which the ΔTm is 1.51 °C in assay [1]; 0.58 °C in assay [2]; 0.02 °C in assay [4]; 0.15 °C in assay [5]; -0.18 °C in assay [6].
On to `COc1cc(-c2cn(C)c(=O)c3cnccc23)c(OC)cc1CN(C)C`, for which the ΔTm was 0.49 °C in assay [1]; 0.53 °C in assay [2]; 0.06 °C in assay [3]; 0.1 °C in assay [4]; -0.12 °C in assay [5]; -0.18 °C in assay [6].
For `O=C(Nc1ccc(N2CCC(C(=O)N3CCOCC3)CC2)cc1)c1cnc(Oc2ccccc2)nc1`, the ΔTm in assay [1] is 0.2 °C; in assay [2], 0.87 °C; in assay [3], 0.06 °C; in assay [4] it was -0.13 °C; in assay [5] it was 0.13 °C; in assay [6], -0.24 °C.
For `CCS(=O)(=O)c1cc2cc(C[C@@](O)(CC(C)(C)c3ccc(F)cc3C(N)=O)C(F)(F)F)[nH]c2cn1`, the ΔTm in assay [1] was -0.47 °C and 0.04 °C; in assay [2], 0.64 °C and 0.86 °C; in assay [3], 0.37 °C and 0.15 °C; in assay [4] it was -0.42 °C and -0.19 °C; in assay [5], -0.08 °C and 0.35 °C; in assay [6] it was -0.24 °C and 0.19 °C.
Turning to `CC(C)[C@H](CO)Nc1nc(Nc2ccc(C(=O)O)c(Cl)c2)c2ncn(C(C)C)c2n1`, the ΔTm was 6.07 °C in assay [1]; 9.51 °C in assay [2]; 2.59 °C in assay [3]; 2.37 °C in assay [4]; 4.14 °C in assay [5]; 7.69 °C in assay [6].
Turning to `COCCc1ccc(-c2c(C)nc3c(N4CCOCC4)ccnn23)cn1`, the thermal shift (ΔTm) in assay [1] was 0.28 °C; in assay [2], 0.2 °C; in assay [3], 0.24 °C; in assay [4], -0.61 °C; in assay [5], 0.69 °C; in assay [6], 0.4 °C.
For the compound `CC(C)(O)[C@H]1CC[C@H](Nc2ccc3ncc(-c4cccc(C(F)(F)F)c4)n3n2)CC1`, the ΔTm is 0.38 °C in assay [1]; 1.53 °C in assay [2]; 3.57 °C in assay [3]; 2.41 °C in assay [4]; 0.62 °C in assay [5]; 0.74 °C in assay [6].
With `CCc1cc2c(cc1N1CCC(N3CCOCC3)CC1)C(C)(C)c1[nH]c3cc(C#N)ccc3c1C2=O`, the ΔTm in assay [1] was 0.88 °C; in assay [2] it was 1.02 °C; in assay [3], 0.16 °C; in assay [4] it was 0.18 °C; in assay [5] it was 0.1 °C; in assay [6], -0.02 °C.
`CC(C)(O)c1cn(-c2ccc(-c3cccc(S(C)(=O)=O)c3)cc2)c(C(C)(C)c2ccccc2Cl)n1`: the ΔTm in assay [1] is -1.7 °C; in assay [2], 0.08 °C; in assay [3], -0.27 °C; in assay [4] it was -0.99 °C; in assay [5], 0.15 °C; in assay [6], -3.66 °C.
For `COc1cc2ncnc(Nc3ccc(F)c(Cl)c3)c2cc1OCCN(C)C[C@H](C)O`, the ΔTm in assay [1] was 2.95 °C; in assay [2], 0.34 °C; in assay [3] it was 1.99 °C; in assay [4], -0.21 °C; in assay [5], 0.43 °C; in assay [6], 0.41 °C.
In the case of `CN(C)c1ccc(-c2cc3ncccc3c(OCCCCO)n2)cc1`, the ΔTm in assay [1] was determined as 5.68 °C; in assay [2], 0.73 °C; in assay [3], 1.32 °C; in assay [4], 0.13 °C; in assay [5] it was 0.3 °C; in assay [6], 8.85 °C.
For `COc1ccc(N(C(=O)Nc2c(C)cccc2C)c2cc(Nc3ccc(N4CCN(C)CC4)cc3)ncn2)c(OC)c1`, the ΔTm in assay [2] worked out at 0.7 °C; in assay [3], 2.65 °C; in assay [4], 3.75 °C; in assay [5], 0.48 °C; in assay [6], 10.1 °C.
For the compound `CC(C)(O)[C@H](F)CN1Cc2cc(NC(=O)c3cnn4cccnc34)c(N3CCOCC3)cc2C1=O`, the ΔTm in assay [1] was 2.02 °C; in assay [2] it was -0.03 °C; in assay [3], 0.59 °C; in assay [4], 0.95 °C; in assay [5], 0.46 °C; in assay [6] it was 3.04 °C.
For `COc1ccc(COc2ccc(Cc3cnc(N)nc3N)cc2OC)cc1`, the ΔTm was -0.19 °C in assay [1]; -0.66 °C in assay [3]; -0.98 °C in assay [4]; 0.25 °C in assay [5]; -0.26 °C in assay [6].
As to `CNc1[nH]c(Nc2ccc(C(=O)N3CCOCC3)cc2OC)nc2ncc(Cl)c1-2`, the shift in melting temperature (ΔTm) in assay [1] is 0.1 °C; in assay [2] it was -0.26 °C; in assay [3], 4.5 °C; in assay [4] it was -1.11 °C; in assay [5] it was 0.86 °C; in assay [6], 1 °C.
Turning to `Cc1ccc(-n2nc(C(C)(C)C)cc2NC(=O)Nc2ccc(OCCN3CCOCC3)c3ccccc23)cc1`, the ΔTm in assay [2] is 1.17 °C and 1.39 °C; in assay [3] it was 3.31 °C and 1.35 °C; in assay [4], 3.17 °C and 2.68 °C; in assay [5], 0.43 °C and 1.14 °C; in assay [6], 0.18 °C and 0.11 °C.
`CC1=C(C(=O)OCCO)[C@@H](c2ccc(C#N)cc2)NC(=O)N1c1cccc(C(F)(F)F)c1`: the ΔTm in assay [1] is -0.45 °C; in assay [2], -0.38 °C; in assay [3], 0.44 °C; in assay [4] it was -0.19 °C; in assay [5], 0.15 °C; in assay [6], -0.11 °C.
As to `O=C(Nc1ccc(OC(F)(F)Cl)cc1)c1cnc(N2CC[C@@H](O)C2)c(-c2cc[nH]n2)c1`, the ΔTm in assay [2] was found to be 1.08 °C; in assay [3] it was 0.99 °C; in assay [4], 0 °C; in assay [5], 0.21 °C; in assay [6], 0.17 °C.
As to `CC(C)(C)c1cnc(CSc2cnc(NC(=O)C3CCNCC3)s2)o1`, the ΔTm in assay [1] came out at 0.04 °C; in assay [3] it was 1.29 °C; in assay [4], 8.72 °C; in assay [5], 0.73 °C; in assay [6], 4.45 °C.
